The list is not random: actives were taken first. Their share in the collection is about 6.3%.
Fluor 339 460 = intrinsic fluorescence of library compounds, ex339/em460 – biochemical, MLSMR library, data from DPM-DC assay, artefact control, profiling panel. 65,000 compounds, 5.5% hits. fluorescence fold increase at 10 µM. AID 709. compound autofluorescence, ex339/em460 nm, NADH buffer; hits give high values; 1 = no-compound wells, NADH background;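 active = at 10 µM, mean starting fluorescence two-fold or more over control wells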;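 note: signal is the first read of a kinetic run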
NADH enzymes = blocks coupling enzymes of NAD/NADH assays | coupled PK/LDH NADH assays, four targets | 65,000 compounds, 0.02% hits | IC50, µM (highest dose often 10 µM), for the others: at the top dose inhibition | AID 774;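 active = single-dose screening hits from any of four coupled enzyme assays that gave an IC50 when retested across doses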;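 note: the DPM-DC format reads NADH fluorescence rather than 340 nm absorbance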
DPM-DC inhibit = S. pneumoniae DPM-DC inhibition; purified DPM-DC, PK/LDH coupled NADH fluorescence; calls only at 10 µM; 65,000 compounds, 0.49% hits; AID 556;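 active = the 320 compounds with the highest percent inhibition in the single-dose primary screen, excluding strongly autofluorescent ones, cut at about 32% in these data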;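 note: kinetic rate of NADH fluorescence loss reporting ADP formed by the decarboxylase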
MK inhibit = inhibitors of Streptococcus pneumoniae mevalonate kinase. inhibition, % at 10 µM. purified MK, PK/LDH-coupled NADH absorbance 340 nm. 65,000 compounds, 0.48% hits. AID 555;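 active = ranked among the strongest by inhibition in the single 10 µM screen, a fixed top-ranked set picked for dose follow-up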
PMK inhibit = blocks S. pneumoniae phosphomevalonate kinase; AID 539; inhibition, % at 10 µM; 65,000 compounds, 0.49% hits; purified PMK, PK/LDH-coupled NADH absorbance 340 nm;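 active = top-ranked compounds by inhibition in the single 10 µM screen, taking a fixed number of the strongest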;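 note: 0% = full reaction with DMSO carrier and 100% = background rate without enzyme reaction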
Abs 340nm = compound absorbs light at 340 nm; compound absorbance at 340 nm, fold over control; fold change at 10 µM; 65,000 tested, under 10 active;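 active = at 10 µM dose, initial 340 nm absorbance at least 2 fold that of control wells; inactive = change under 2 fold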;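 note: initial absorbance extrapolated from kinetic A340 decline of NADH oxidation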
* = called active by the depositor; i = inactive; · = no result shown; + = active, no number.

SMILES	Fluor 339 460	NADH enzymes	DPM-DC inhibit	MK inhibit	PMK inhibit	Abs 340nm
O=C(O)CCn1nnc(-c2cccs2)n1	0.4	26%	+	0	13	0.95
COc1ccc(C(=O)N2CCc3cc(OC)c(OC)cc3C2)cc1OC	1.1	3%	i	4	6	1.1
N#Cc1nc(-c2cccs2)oc1NCc1ccccc1	2.4*	2%	·	0	4	1.1
Cc1occc1C(=O)Nc1nnc(C(F)(F)F)s1	1.2	65%	+	59*	74*	1.1
CCOC(=O)c1cc2c(=O)n3cccc(C)c3nc2n(Cc2ccco2)c1=NC(=O)c1cccnc1	2.2*	8%	i	4	11	0.99
COc1cccc(C2NC(=O)NC(C)=C2C(=O)Nc2cccc(C)c2C)c1 (configuration not stated)	1.1	3%	i	9	1	1
COc1ccc(S(=O)(=O)Nc2ccccc2C(=O)NCc2ccco2)cc1	3.6*	8%	·	6	9	1
CCOC(=O)C(CC)Sc1nc2c(cnn2-c2ccccc2)c(=O)[nH]1 (configuration not stated)	1.2	7%	i	13	6	1
C=CCOc1cccc(C2c3c(oc4ccc(F)cc4c3=O)C(=O)N2CCCN2CCOCC2)c1 (configuration not stated)	1.1	0%	i	0	0	1.1
CCOC(=O)N1CCC(NC(=O)c2cc3c(-c4ccc(OC)c(OC)c4)nn(C)c3s2)CC1	2.4*	11%	i	8	7	1.1
N#Cc1ccc(-c2ccco2)nc1SCc1ccccc1	2.1*	4%	i	9	3	1.1
c1csc(-c2nc3ccccc3[nH]2)c1	3.6*	3%	·	5	0	1.1
CN(C)c1oc(-c2ccccc2)nc1C#N	2.1*	14%	·	8	20	1.1
COc1ccc2nc(SCC(=O)N3CCCCCC3)c(C#N)cc2c1	1.3	8%	i	12	4	1
COCCCNC(CC(=O)Nc1ccc(N(C)C)cc1)C(=O)O (configuration not stated)	1	8%	i	0	15	1
COCCn1cc(C(=O)NCc2cccs2)c2c3ccccc3n(C)c2c1=O	3.5*	15%	i	11	15	1
Cc1oc2cc(OCC(=O)O)ccc2c(=O)c1Oc1ccccc1	1.3	2%	i	5	0	1.1
O=C(Cc1ccccc1)Nc1ccc2oc(-c3ccncc3)nc2c1	3.9*	5%	·	8	2	1.1
Cc1ccc(-c2nn(CC(=O)NCCN3CCOCC3)c(=O)c3ccccc23)cc1	1.1	3%	i	3	6	1.1
N#Cc1nc(COc2ccccc2)oc1NCCCn1ccnc1	1.1	2%	i	4	2	0.99
Cc1cc(N2C(=O)CCC2=O)n(-c2ccccc2)n1	1.1	7%	i	8	5	1
COC(=O)c1ccc(Sc2ccc(C)cc2)c(N)c1	3.1*	10%	i	3	14	1
COc1ccc(C2C3=C(CC(C)(C)CC3=O)Oc3ncn(CCCn4ccnc4)c(=N)c32)cc1 (configuration not stated)	1.1	4%	i	10	3	1
COc1cccc(CNC(=O)C2CCN(S(=O)(=O)N3CCCC3)CC2)c1	1.1	5%	i	10	4	1
O=C(c1ccco1)N1CCN(c2ncnc3c2[nH]c2ccc(Br)cc23)CC1	1.7	6%	i	10	9	1.1
SMILES	Fluor 339 460	NADH enzymes	DPM-DC inhibit	MK inhibit	PMK inhibit	Abs 340nm
COC(=O)c1cc(NCc2ccccc2F)ccc1N1CCOCC1	1.8	13%	i	12	17	0.99
O=C1CC(C(=O)Nc2ccccc2C(=O)O)C(c2ccccc2)O1 (configuration not stated)	1.2	3%	i	1	8	1
COc1cccc(CNC(=O)C2CCN(S(=O)(=O)c3c(C)nn(C)c3C)CC2)c1	1.1	2%	i	7	0	1
COc1ccc(-c2nc(C#N)c(NCc3ccc(C)cc3)o2)cc1OC	2.1*	1%	·	1	0	1.1
COC(=O)CSc1nnc(CNC(=O)c2cccs2)n1-c1cc(OC)ccc1OC	1.1	5%	i	1	14	0.99
COc1ccc(-c2cc(C(F)(F)F)nc(SCC(N)=O)n2)cc1	3.7*	11%	·	9	13	1.1

Compound activity: PubChem BioAssay, SRMLSC
